# High-throughput results: PubChem BioAssay, Fisher Drug Discovery Resource Center
# NPYLR7 agonist = agonists of mosquito NPYLR7 receptor, primary screen, cell-based, Aedes aegypti, calcium fluorescence, mosquito biting behavior. Aedes aegypti neuropeptide Y-like receptor 7 (NPYLR7). HEK293T NPYLR7/Galpha15, GCaMP6s calcium fluorescence. activation, % at 10 µM. 270,000 tested, 0.15% active. AID 1259423, 2018; in the data active = activation above about 40%;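 also: 0% = vehicle and 100% = reference agonist at the receptor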
# mcGAS lum = cyclic GMP-AMP synthase inhibitors, mouse, primary biochemical chemiluminescence; recombinant cGAS, Kinase-Glo ATP depletion luminescence; inhibition, % at 12.5 µM; 160,000 tested, 0.15% active;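 also: 0% = negative control wells and 100% = reference inhibitor with no enzyme activity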
# hcGAS inh = Primary biochemical luminescence assay for human cyclic GMP-AMP synthase inhibitors; Q8N884; recombinant h-cGAS, ATP depletion, Kinase-Glo luminescence; inhibition, % at 12.5 µM; 290,000 tested, 0.081% active;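 also: 0% = vehicle reaction and 100% = reaction without DNA for no activity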
# Target sequence (Q8N884 whole entry, looked up): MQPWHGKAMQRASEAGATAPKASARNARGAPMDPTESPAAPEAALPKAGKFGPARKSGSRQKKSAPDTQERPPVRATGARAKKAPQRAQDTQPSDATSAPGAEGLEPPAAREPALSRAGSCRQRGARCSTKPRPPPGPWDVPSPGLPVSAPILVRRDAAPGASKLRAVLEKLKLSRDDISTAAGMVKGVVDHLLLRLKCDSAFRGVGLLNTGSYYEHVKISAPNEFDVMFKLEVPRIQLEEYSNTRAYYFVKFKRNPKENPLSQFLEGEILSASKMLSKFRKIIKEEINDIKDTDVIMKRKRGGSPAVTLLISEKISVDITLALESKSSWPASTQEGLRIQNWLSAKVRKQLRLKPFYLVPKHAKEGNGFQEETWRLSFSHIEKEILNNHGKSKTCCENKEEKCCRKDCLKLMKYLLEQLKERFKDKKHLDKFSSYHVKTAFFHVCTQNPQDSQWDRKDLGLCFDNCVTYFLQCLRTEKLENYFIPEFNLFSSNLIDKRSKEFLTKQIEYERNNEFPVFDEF
# Active calls of the source: *; x = no result given; ! = a repeat was not active. Hits are enriched below; roughly 0.24% of the tested compounds scored in any of these assays. Rule as the data show it, unless noted: active = inhibition above about 40%; inactive = the rest.
SMILES,NPYLR7 agonist,mcGAS lum,hcGAS inh
O=C(Nc1ccc(Oc2cccnc2)cc1)C1CCN(Cc2cccnc2)CC1,-3,-3,-2
CCOc1cc(/C=C2/Oc3cc(O)ccc3C2=O)cc(Cl)c1OCC(=O)N(C)C,150*,x,-5
CC(C)=CCCC1(C)C=Cc2c(O)c3c(c(CC=C(C)C)c2O1)OC12C(=CCCC1C(C)(C)O[C@@]2(C/C=C(\C)C(=O)O)C(=O)O)C3=O (some centres undefined),x,58*,68*
CC1(C)CC(=O)c2c(nn(-c3ccccc3)c2-c2ccccn2)C1,6,x,0
CCC(=O)Oc1ccc2c(c1)O/C(=C\c1ccco1)C2=O,-1,80*,17
CN1C(=CC=C2C(=O)CC(C)(C)CC2=O)C(C)(C)c2ccccc21,298*,x,-8
COc1ncccc1NC(=O)NC(c1ccc(F)cc1)C(C)(C)C (centres undefined),4,x,-6
COCCC(=O)N1CCc2c([nH]c3ccccc23)C1c1cccc(C(F)(F)F)c1 (centres undefined),6,x,-2
O=S(=O)(c1ccc(C(F)(F)F)cc1Cl)N1CCN(c2nccc(-c3cccc(C(F)(F)F)c3)n2)CC1,5,-6,-3
CCCCN=C(N)N=C(N)N,-13,x,-7
O=C(O[C@@H]1Cc2c(O)cc(O)cc2O[C@@H]1c1ccc(O)c(O)c1)c1cc(O)c(O)c(O)c1,-5,x,49*
O=C(O)CN1C(=O)/C(=C\c2ccc(O)c(O)c2)SC1=S,13,5,-2
CC(C)NC(=O)C(C)N1CCc2onc(-c3ccc(C(F)(F)F)cc3)c2C1 (centres undefined),135*,1,5
CC(C)CC(Cc1cccc(Br)c1)C(=O)NCC(=O)N1CCCCC1 (centres undefined),-1,x,-6
CCCC(C(=O)O)N1C(=O)/C(=C/c2ccc(O)cc2)SC1=S (centres undefined),79*,-4,-4
COc1ccc(/C=C2\SC(=S)N(C(CCSC)C(=O)O)C2=O)cc1OC (centres undefined),-2,-3,-8
Cc1nn2cccnc2c1C(=O)NCc1ccc(OC(C)C)c(F)c1,-1,x,-4
CN(C)c1ccc(/C=C2/C(=O)NC(=O)N(Cc3ccccc3)C2=O)cc1,5,-3,11
O=C1/C(=C/c2cccc(F)c2)Oc2c1ccc(O)c2CN1CCN(CCO)CC1,57*,2,9
O=[N+]([O-])c1ccc(N=P(c2ccc3c(c2)OCCO3)(N2CCOCC2)N2CCOCC2)cc1,-9,x,2
C=CCOCC(O)CN(Cc1ccc(F)cc1)Cc1cccc(OC)c1 (centres undefined),22,-4,-10
O=C(Nc1ccccc1N1CCOCC1)c1ccc(Br)cc1F,14,x,-12
O=C1c2cccc3c(Nc4ccccc4)ccc(c23)C(=O)N1c1ccccc1,53*,-5,-5
CC(C)Oc1ccc(S(=O)(=O)N2CCCCC2)cc1NC(=O)CCl,-11,x,-9
CN1CCN(C(=O)/C=C/c2ccc(Cl)cc2Cl)CC1,-3,-6,-2
SMILES,NPYLR7 agonist,mcGAS lum,hcGAS inh
COc1ccc2nc(NC(=O)/C=C/c3ccc(Br)cc3)sc2c1,-6,-6,5
O=C1/C(=C/c2cc3cc(Br)ccc3o2)Oc2c1ccc(O)c2CN1CCOCC1,28,-4,-4
O=c1oc2c(O)c(O)cc3c(=O)oc4c(O)c(O)cc1c4c23,-10,x,43*
Cc1cc(O)c(CN2CCN(CCO)CC2)c2c1C(=O)/C(=C/c1cc3ccccc3o1)O2,80*,-6,-4
C[C@H]1O[C@H](O[C@@H]2[C@@H](O[C@H]3CC[C@@]4(C)C(CC[C@]5(C)C4CC=C4[C@@H]6CC(C)(C)CC[C@]6(C(=O)O)CC[C@]45C)[C@]3(C)CO)OC[C@@H](O)[C@H]2O)[C@@H](O)[C@H](O)[C@@H]1O (some centres undefined),53*,x,1
COc1ccc(CCN2COc3ccc4c(c3C2)O/C(=C\c2cccnc2)C4=O)cc1,46*,-8,-2
CCCCN(CC(=O)Nc1c(-c2ccccc2)c(C)nn1-c1ccccc1C)S(=O)(=O)c1ccc(F)cc1,48*,-5,-2
CCOc1ccc(S(=O)(=O)Nc2cc(Sc3ncn[nH]3)c(O)c3ccccc23)cc1,-10,8,-7
O=C(O)CCC(=O)c1cccs1,0,-7,48*
O=S(=O)(Nc1c(F)cccc1F)c1c(Cl)cccc1Cl,3,x,-15
CC(C)(C(=O)N1CCN(C(=O)c2ccc[nH]2)CC1)c1ccccc1,1,x,-3
c1ccc2c(c1)CCN2CCNC1CCCNC1 (centres undefined),10,x,-4
N#CC(=CC=Cc1ccco1)C(N)=S,6,79*,61*
N#CC1C(=N)Oc2cc(O)ccc2C1c1cccs1 (centres undefined),11,-1,-4
CCN(Cc1c(CO)cnc(C)c1O)CC1CCCO1 (centres undefined),7,x,-11
CC(C)(C)/[N+]([O-])=C/c1ccc(S(=O)(=O)O)cc1S(=O)(=O)O,-10,x,-3
Cc1nc2ccc(C(=O)N(C)Cc3ccco3)cn2c1N(C)C=O,4,1,0
Cc1cc2c(c(-c3ccc4c(cnn4C)c3)c1)OC(CN)C2 (centres undefined),76*,x,-4
Cc1c(NC(=O)COC(=O)C(C#N)=Cc2ccc(N(C)C)cc2)c(=O)n(-c2ccccc2)n1C,50*,-6,-5
COc1ccc(C=CC(=O)c2ccc(C)o2)cc1OC,4,x,-3
CC(=O)N[C@@H]1C[C@H](Cc2ccccc2)O[C@H](c2cnc3ccccc3c2)C1,x,x,-4
O=C1CCCc2nc3nc(-c4cccnc4)nn3cc21,1,-6,-5
N#CC1C(=N)SC(=N)C(C#N)C1c1cccc(F)c1 (centres undefined),97*,45*,54*
CC(C)NC[C@H](O)c1ccc(O)c(O)c1,85*!,-5,-7
CC1(C(=O)Nc2nccs2)CCN1C(=O)Cc1ccc(-c2ccccc2)cc1 (centres undefined),5,-3,-7
SMILES,NPYLR7 agonist,mcGAS lum,hcGAS inh
Cc1cccc(CN(CCN2CCOCC2)Cc2ccc(C(O)(c3cccc(F)c3)c3cccc(F)c3)o2)c1,4,-3,0
COc1cccc(-c2cc(C(=O)N3CCN(C(=O)c4ccc([N+](=O)[O-])cc4)CC3)c(C)n2-c2ccccc2)c1,17,-7,-6
O=C(NCCNC(=O)C1CCN(C(=O)CSc2ccccc2)CC1)c1ccccc1,0,-3,-1
CCOC(=O)Cc1cc(=O)n2[nH]cc(-c3cccc(Br)c3)c2n1,-6,x,63*
CCOc1ccc(/C=C2N=C(/C=C/c3ccccc3)OC/2=O)cc1,66*,x,-4
CN1C(=O)c2cccc3c(Br)cc(Br)c1c23,10,2,-2
CCS(=O)(=O)N1CCN(c2nc(C)nc(COC)c2Cc2ccc(Cl)cc2)CC1,4,-2,3
N=C1/C(=C/c2cccs2)C(=O)N=C2SC(Cc3ccccc3)=NN12,0,x,3
Cc1cc(C)nc(-n2nc(C(C)(C)C)cc2OCC(=O)NCc2ccccc2)n1,1,x,-4
CC1C(=O)N(c2cccc(F)c2)CCN1C(=O)C1CCCC1 (centres undefined),-3,-6,-7
O=c1oc(-c2ccccc2O)nc2ccccc12,3,x,55*
C=CCCC(O)CNc1ccc(-n2nc(OCCOCC)nc2-c2ccccc2C)cc1 (centres undefined),-1,0,52*
